In PubChem BioAssay (Tox21):
Results filed as inconclusive are left out. Where a call stands in place of a potency, no number is given. Calls of active or inactive are those of the source. The call rests on the fitted dose curve; in most records, active means well fitted cell-killing curve with a large enough effect in the repeat runs; inconclusive means weak or mixed curves, or effect the other way; inactive means no such curve, though single readings can be large or run the other way.

assay: qHTS assay to identify small molecule antagonists of the vitamin D receptor (VDR) signaling pathway - cell viability counter screen (AID 743225); details: VDR-bla HEK293T viability, CellTiter-Glo luminescence, 16 h; series mostly up to 61 µM; further: nearly all actives have a fitted effect of over 50% in size
Text: U.S. Tox21 Program National Center for Advancing Translational Sciences [NCATS] NIH Chemical Genomics Center [NCGC] U.S. Environmental Protection Agency [EPA] National Institutes of Environmental Health Sciences [NIEHS] National Toxicology Program [NTP] U.S. Food and Drug Administration [FDA] Tox21 Assay Overview: The vitamin D receptor (VDR), a member of nuclear hormone receptor superfamily, plays a critical role in calcium homeostasis and bone metabolism. It is also involved in cell differentiation and growth, and thrombogenicity. To identify the compounds that inhibit VDR signaling, the VDR-UAS-bla HEK 293T cell line (Invitrogen, Carlsbad, CA, USA) containing a beta-lactamase reporter gene under the control of an upstream activator sequence (UAS) was used to screen the Tox21 10K compound library. The cytotoxicity of the Tox21 compound library against the VDR-bla cell line was tested in parallel by measuring the cell viability using CellTiter-Glo assay (Promega, Madison, WI) in the same wells.
Tox21 Assay Protocol Summary: VDR-bla cells were dispensed at 2,000 cells/5 uL of assay medium per well into black wall/clear-bottom 1536-well plates using a Multidrop Combi (Thermo Fisher Scientific, Waltham, MA) dispenser. After the assay plates were incubated at a 37C and 5% CO2 for 4 h, 23 nL of compounds dissolved in DMSO, positive controls or DMSO only was transferred to the assay plate by a Pintool station (Kalypsys, San Diego, CA), followed by addition of 1 uL of 1-alpha, 25-Dihydroxy Vitamin D3 (3 nM, final concentration in the wells) using a Bioraptr Flying Reagent Dispenser (FRD) workstation (Beckman Coulter, Indianapolis, IN). The plates were incubated at 37C and 5% CO2 for 16 h, and then 1 uL of LiveBLAzerTM B/G FRET substrate was added using a Bioraptr FRD. The plates were incubated at room temperature for 2 h and fluorescence intensity was measured by an Envision plate reader (PerkinElmer, Shelton, CT). For cell viability readout that measures cytotoxicity, 3 ul/well of CellTiter-Glo reagent was added into the assay plates using a Bioraptr FRD. After 30 min incubation at room temperature, the luminescence intensity in the plates was measured using a ViewLux plate reader (PerkinElmer).

| Compound | Potency |
| --- | --- |
| CCCCCBr | inactive |
| Cc1nc2ccccc2c(=O)n1-c1ccccc1Cl | inactive |
| O=C(Cc1ccccc1)OCCc1ccccc1 | inactive |
| CC(C)c1ccc(NC(=O)N(C)C)cc1 | inactive |
| C[N+]1(CCC(C(N)=O)(c2ccccc2)c2ccccc2)CCCCC1 | inactive |
| FC(F)OC(F)(F)C(F)Cl (stereo not given) | inactive |
| C[C@H]1[C@@H]2Cc3ccc(O)cc3[C@@]1(C)CCN2C | inactive |
| CCC(C)(C)O | inactive |
| COc1ccc(C(O)(c2cncnc2)C2CC2)cc1 (stereo not given) | inactive |
| CC(O)CN1CCN(CC(=O)[O-])CCN(CC(=O)[O-])CCN(CC(=O)[O-])CC1.[Gd+3] (stereo not given) | inactive |
| Nc1ccc2c(c1)Cc1ccccc1-2 | inactive |
| C1CCNCC1 | inactive |
| O=C(O)c1ccc(=O)[nH]c1 | inactive |
| Clc1ccccc1 | inactive |
| FC(Cl)(Cl)C(F)(Cl)Cl | inactive |
| CCOc1cccc(C2(N3CCN(c4ccccc4)CC3)CCC(C)CC2)c1 (stereo not given) | inactive |
| CCOP(=S)(OCC)Oc1ccc(S(C)=O)cc1 (stereo not given) | inactive |
| CC1(C)CC(=O)CC(C)(C)N1[O] | inactive |
| O=[N+]([O-])O[C@H]1CO[C@H]2[C@@H]1OC[C@H]2O[N+](=O)[O-] | inactive |
| COc1cc(CC(C)N)c(OC)cc1Br (stereo not given) | inactive |

| Compound | Potency |
| --- | --- |
| O=C(O)C(F)(F)C(F)(F)C(F)(F)C(F)(F)C(F)(F)F | inactive |
| Nc1cccc2ccccc12 | inactive |
| CCCCC#N | inactive |
| C[N+](C)(C)CCOC(=O)C(O)(c1ccccc1)c1ccccc1 | inactive |
| C#C[C@]1(O)CC[C@H]2[C@@H]3CCC4=CC(=O)CCC4=C3C=C[C@@]21CC | inactive |
| OC[P+](CO)(CO)CO | inactive |
| COc1cc(C[C@@H](C)N)c(OC)cc1Br | inactive |
| CN1CC[C@]23c4c5ccc(O)c4O[C@H]2[C@@H](O)CC[C@H]3[C@H]1C5 | inactive |
| Nc1cc(Cl)cc(C(=O)O)c1Cl | inactive |
| CCC(=O)O[C@@H]1C=C2CCC3C(CCC4(C)C3CC[C@@H]4OC(=O)CC)C2CC1 (stereo not given in full) | inactive |
| CC(C)CCON=O | inactive |
| CCCN(CCOc1c(Cl)cc(Cl)cc1Cl)C(=O)n1ccnc1 | inactive |
| CN1CC[C@]23c4c5ccc(O)c4O[C@H]2[C@@H](O)C=C[C@H]3[C@H]1C5 | inactive |
| N#CC1(N=NC2(C#N)CCCCC2)CCCCC1 | inactive |
| NC(=O)CF | inactive |
| Cc1ccc(N)c(C)c1 | inactive |
| C=C(C)C(=O)OCCCCOC(=O)C(=C)C | inactive |
| CCCN(CCC)C(=O)Cc1c(-c2ccc(Cl)cc2)nc2ccc(Cl)cn12 | inactive |
| CCCCC(CC)COC(=O)c1c(Br)c(Br)c(Br)c(Br)c1C(=O)OCC(CC)CCCC (stereo not given) | inactive |
| CCCCCCCCP(=O)(O)O | inactive |
